Hits are enriched below; roughly 9.5% of the tested compounds scored in any of these assays.
Tau FP inhib: blocks human tau fibril formation measured by polarization | P10636 | K18 P301L tau heparin fibrillization, Alexa594 FP, 6 h | Potency, µM (doses to about 57.7 µM), inactives show at the highest dose activity, negative = inhibition, hits mostly inhibitors | actives 0.39% (n = 280,000) | AID 1468; also: nearly all actives have a fitted effect of over 55% in size
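FP of Alexa 594-tau after heparin (20 uM) induction. Substrate: human K18 P301L, 15 uM unlabeled, 0.24 uM labeled. Buffer 100 mM sodium acetate pH 7. 6 hr, 37 C.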
HPGD inh: inhibitors of human 15-hydroxyprostaglandin dehydrogenase (HPGD); purified HPGD, NADH fluorescence kinetic, PGE2 substrate; Potency, µM, for the others: at the top dose activity change, negative = inhibition, most hits filed as inhibitors; actives 4.3% (n = 150,000); active = well fitted inhibition curve with a large enough effect, not every such curve was filed as active; inconclusive = small, poorly fitted or top-dose-only effect, or another doubt; inactive = no such curve, though single readings can be large or run the other way
Target sequence (P15428 whole entry, looked up): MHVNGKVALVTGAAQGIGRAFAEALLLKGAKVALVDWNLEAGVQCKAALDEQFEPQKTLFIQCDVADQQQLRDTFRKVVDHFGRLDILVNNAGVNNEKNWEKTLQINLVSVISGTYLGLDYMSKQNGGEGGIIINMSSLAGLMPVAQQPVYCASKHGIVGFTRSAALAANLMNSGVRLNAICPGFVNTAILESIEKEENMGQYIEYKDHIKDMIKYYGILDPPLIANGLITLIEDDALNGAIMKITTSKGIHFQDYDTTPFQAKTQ
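NADH formation kinetics: reaction with 30 uM PGE2 and 1 mM NAD+ (final), 20 nM enzyme, Tris-HCl pH 8 with Tween 20, after 15 min compound preincubation at room temperature. Fluorescence change, last versus first of five reads.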
Tau fluor cs: counter-screen for tau fibril formation inhibitors. tau K18 P301L Alexa594 fluorescence, heparin fibrillization. Potency, µM (highest dose often 57.7 µM), for the others: at the highest dose activity change, negative = decrease. actives 0.93% (n = 280,000). AID 1463; also: nearly all actives have a fitted effect of over 55% in size
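Human K18 P301L tau (15 uM unlabeled plus 0.24 uM Alexa 594-labeled, final) in 100 mM sodium acetate pH 7 was mixed with compound and 20 uM heparin and incubated 6 hr at 37 C.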
NPSR antagonist: antagonists of human neuropeptide S receptor cAMP signaling; actives 1% (n = 220,000); CHO-NPSR cells, cAMP TR-FRET, antagonist mode; Q6W5P4; Potency, µM (titrated, usually from 38.3 µM), for the others: top-dose activity change, negative = inhibition, actives largely listed as inhibitors; also: nearly all actives have a fitted effect of over 50% in size
Target sequence (Q6W5P4 whole entry, looked up): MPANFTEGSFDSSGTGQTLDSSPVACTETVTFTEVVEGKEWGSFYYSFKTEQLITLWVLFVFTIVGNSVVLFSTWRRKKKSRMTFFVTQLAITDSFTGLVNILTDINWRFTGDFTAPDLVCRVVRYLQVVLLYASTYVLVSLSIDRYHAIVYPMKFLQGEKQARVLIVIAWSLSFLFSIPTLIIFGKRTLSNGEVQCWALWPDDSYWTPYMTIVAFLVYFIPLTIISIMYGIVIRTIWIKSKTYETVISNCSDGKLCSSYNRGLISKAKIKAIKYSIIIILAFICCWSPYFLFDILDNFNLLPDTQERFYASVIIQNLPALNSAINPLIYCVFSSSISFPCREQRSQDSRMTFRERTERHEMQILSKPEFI
Tau fibril ThT: inhibitors of human tau fibril formation, thioflavin T binding; AID 1460; P10636; actives 2.1% (n = 270,000); recombinant tau K18 P301L (four-repeat tau fragment), heparin-induced fibrillization, ThT fluorescence; Potency, µM (titrated, usually from 57.4 µM), inactives show top-dose activity, negative = inhibition, most hits filed as inhibitors; also: nearly all actives have a fitted effect of over 55% in size
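K18 P301L tau (15 uM + 0.24 uM Alexa 594-tagged), heparin 20 uM, NaOAc pH 7, 6 h 37 C; ThT 30 uM, 1 h RT, ex 450/em 510 nm.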
ALDH1A1 block: inhibitors of human aldehyde dehydrogenase 1A1; Purified ALDH1A1, NADH fluorescence, propionaldehyde substrate; actives 7.3% (n = 220,000); AID 1030; P00352; Potency, µM (top dose mostly 75.3 µM), for the others: at the highest dose activity, negative = inhibition, actives largely listed as inhibitors; active = well fitted inhibition curve with a large enough effect, not every such curve was filed as active; inconclusive = small, poorly fitted or top-dose-only effect, or another doubt; inactive = no such curve, though single readings can be large or run the other way;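 also: plate controls were no enzyme wells and a reference inhibitor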
Active calls of the source: *; ? = inconclusive; · = no result given; [ ] = another dose, or the depositor's remark. Unless noted, calls follow the shape of the dose curve; as a rule, active = well fitted curve in the direction sought with a large enough effect; inconclusive = small, poorly fitted or top-dose-only effect, or another doubt; inactive = no such curve, though single readings can be large; an effect the other way counts as inactive or inconclusive. Unless noted, % is scaled to controls: 0 for no effect and ±100 for the full control effect; potency is read from the fitted curve at half-maximal effect.

SMILES	Tau FP inhib	HPGD inh	Tau fluor cs	NPSR antagonist	Tau fibril ThT	ALDH1A1 block
Cc1ccnc(NC(=O)c2ccc(S(=O)(=O)c3ccccc3)cc2)c1	-2%	·	-17%	-9%	1%	?
COc1ccc(N2C(=O)[C@H]3CCC=C[C@H]3[C@@H]2c2ccccc2Br)cc1	11%[81.3 µM]	-20%	-10%[81.3 µM]	·	-19%[81.4 µM]	7.1µM*
Cc1ccc2nc3ccc(N4CCN(C)CC4)nn3c(=O)c2c1	7%	-23%	0%	-11%[46.1 µM]	-9%	?
CCC1=C2CC[C@H]3C(=O)N(CC(=O)OC)C(=O)[C@H]3[C@H]2[C@@]2(C)C(=O)N(Cc3ccccc3)C(=O)N2C1=O	-1%	-2%	-2%	·	0%	-1%
Cc1nn(C)c(C)c1S(=O)(=O)N(CC(=O)Nc1ccc(F)cc1F)c1ccc(C(C)C)cc1	8%	·	-17%	·	-6%	·
O=C(NC(=S)Nc1ccccc1N1CCCC1)c1ccc(-c2cccc([N+](=O)[O-])c2)o1	-9%	25µM*	-28%	?	?	22µM*
Oc1ccc(/C=N/n2c3ccccc3c3ccccc32)cc1	?	-14%	14µM*[quencher]	-17%[46.1 µM]	35µM*	-9%
CC(C)c1ccc(OCC(=O)Nc2cccc(C(=O)Nc3ccccc3C(=O)O)c2)cc1	-1%	·	-5%	-13%	-11%	20µM*
Cc1ccc(-c2cc(C(F)F)n3ncc(C(=O)Nc4c(C)nn(Cc5c(Cl)cccc5Cl)c4C)c3n2)cc1	2%	-11%	1%	-9%[46.1 µM]	-12%	5%
CC(C)(C)NC(=O)[C@@H]1C[C@H]2CCCC[C@@H]2CN1C[C@H](O)[C@H](Cc1ccccc1)NC(=O)[C@@H](CC(N)=O)NC(=O)c1ccc2ccccc2n1	·	-6%	·	·	·	1%[20.9 µM]
COC(=O)c1ccccc1NC(=O)CCCn1nc(C)c2sc3ccccc3c2c1=O	-1%	·	-25%	·	?	·
O=CC(=O)c1ccccc1	·	-8%	·	·	·	2.8µM*
CC(=O)c1cccc(NC(=O)c2ccc(NS(C)(=O)=O)cc2)c1	6%	13µM*	3%	6%	4%	10%
Cc1cc(NC(=O)CC(CN(C)S(=O)(=O)c2ccccc2)c2ccccc2)no1 (centres undefined)	0%	-2%	-12%	0%	-10%	?
O=C(Nc1nnc(COc2ccccc2F)s1)Nc1ccccc1F	14µM*	·	?	-25%	·	·
CC(C)CC(=O)NC(=S)NNC(=O)c1ccc([N+](=O)[O-])cc1	1%	32µM*	11%	10%	11%	-4%
O=C(NC(=S)Nc1ccc(N2CCCCC2)cc1)c1cccs1	?	32µM*	16µM*[quencher]	-14%[46.1 µM]	13µM*	22µM*
O=c1cc(O)c2c(=O)n(-c3ccccc3)c3c(c2o1)CCCCC3	-5%	-15%	-1%	-24%	-5%	-6%
CCOC(=O)/C=C1\CC(=O)Nc2cc(C)c(C)cc2N1	1%	51%	4%	-2%[46.1 µM]	3%	-2%
CC1CCN(c2ccc(C(=O)Nc3ccc4c(c3)OCO4)cc2[N+](=O)[O-])CC1	11%	-8%	?	-37%	4µM*	?
COc1ccc(S(=O)(=O)N(CC(=O)NC2CC2)C2CCCCC2)cc1Cl	4%	-6%	-7%	-10%[46.1 µM]	-4%	8.9µM*
COc1cc(OC)cc(C(=O)NC(=S)Nc2ccc(N3CCCC3)cc2)c1	1%	-11%	?	21%	?	11µM*
COCCNC(=O)/C(C#N)=C/c1cccc(NC(=O)c2ccccc2Cl)c1	3%	?	-3%	2%	-5%	16µM*
O=C(Nc1ccncc1)c1sc2ccccc2c1Cl	0%	·	-14%	7%	?	-2%
O=C(O)CSC1CC(=O)N(c2cccc(Cl)c2)C1=O (centres undefined)	1%	-3%	10%	-10%[46.1 µM]	3%	10µM*
SMILES	Tau FP inhib	HPGD inh	Tau fluor cs	NPSR antagonist	Tau fibril ThT	ALDH1A1 block
Cc1ccc(C(=O)NC(=S)Nc2ccc(-c3ccc(CO)o3)cc2)cc1	-13%	·	-20%	31%	?	?
COC(=O)C/C=C/C(C)C(OCc1cccc(-c2ccccc2)c1)C1CCCCC1 (centres undefined)	2%[11.6 µM]	·	1%[11.6 µM]	·	-2%[11.5 µM]	3%[13.5 µM]
COc1ccc(CSc2ncn[nH]2)cc1[N+](=O)[O-]	-2%	-7%	-6%	11%	-2%	?
NC(CCC(=O)N[C@@H](CS)C(=O)NCC(=O)O)C(=O)O (some centres undefined)	?	-2%	-18%	·	32µM*	12%
C=CCOc1c(OC)cc(Cl)cc1C1NC(=O)NC(C)=C1C(C)=O (centres undefined)	-1%	-4%	-3%	-21%[46.1 µM]	-3%	10%
O=C(Nc1ccc(N2CCCC2)cc1)c1cccc(F)c1	?	-9%	?	-5%[46.1 µM]	13µM*	-80%
CCc1ccccc1NC(=O)CSCc1cnn(-c2ccccc2)c1-n1cccc1	-7%	·	?	·	?	·
O=C(Nc1ccc(Cl)cc1)/C(=C/c1ccc([N+](=O)[O-])cc1)c1nc2ccccc2s1	?	·	-25%	-46%	14µM*	-4%
O=C(O)c1ccc(-n2c(-c3ccc(Br)cc3)n[nH]c2=S)cc1	9%	?	-1%	-2%[46.1 µM]	-1%	28µM*
Cc1cc(C)c(C)c(S(=O)(=O)N2CCN(c3ccc(O)cc3)CC2)c1C	?	·	?	?	?	22µM*
COc1ccccc1NS(=O)(=O)c1cc(NC(=O)CCC2CCCC2)ccc1N1CCOCC1	-11%	·	-29%	-45%	-4%	16µM*
CCCCCC(=O)O[C@H](CC(=O)O)C[N+](C)(C)C	8%	-8%	-3%	·	-9%	6%
CCOC(=O)c1c(/N=C/C2C(=O)CC(C)(C)CC2=O)sc2c1CCCC2	-2%	·	-8%	-19%	?	8.9µM*
O=CN1CCN(C[C@H](O)CN2CCCCC2)CC1	·	-4%	·	·	·	-8%[13.5 µM]
COc1ccccc1OC[C@H](O)CO	·	-3%	·	·	·	1%[20.9 µM]
CCN(C(=O)c1ccc2c(Cl)c3c(nc2c1)CCC3)c1ccc(C)c(C)c1	1%	?	-8%	-48%	-17%	14µM*

Source: PubChem (National Center for Advancing Translational Sciences (NCATS))
